The structures appear in SMILES notation.

Broadly, the residual activity is the signal under treatment as a percentage of the control signal.

Assay [1] has as its target T1, Ephrin type-A receptor 3 (Homo sapiens) (UniProt P29320).
T1 sequence (whole entry): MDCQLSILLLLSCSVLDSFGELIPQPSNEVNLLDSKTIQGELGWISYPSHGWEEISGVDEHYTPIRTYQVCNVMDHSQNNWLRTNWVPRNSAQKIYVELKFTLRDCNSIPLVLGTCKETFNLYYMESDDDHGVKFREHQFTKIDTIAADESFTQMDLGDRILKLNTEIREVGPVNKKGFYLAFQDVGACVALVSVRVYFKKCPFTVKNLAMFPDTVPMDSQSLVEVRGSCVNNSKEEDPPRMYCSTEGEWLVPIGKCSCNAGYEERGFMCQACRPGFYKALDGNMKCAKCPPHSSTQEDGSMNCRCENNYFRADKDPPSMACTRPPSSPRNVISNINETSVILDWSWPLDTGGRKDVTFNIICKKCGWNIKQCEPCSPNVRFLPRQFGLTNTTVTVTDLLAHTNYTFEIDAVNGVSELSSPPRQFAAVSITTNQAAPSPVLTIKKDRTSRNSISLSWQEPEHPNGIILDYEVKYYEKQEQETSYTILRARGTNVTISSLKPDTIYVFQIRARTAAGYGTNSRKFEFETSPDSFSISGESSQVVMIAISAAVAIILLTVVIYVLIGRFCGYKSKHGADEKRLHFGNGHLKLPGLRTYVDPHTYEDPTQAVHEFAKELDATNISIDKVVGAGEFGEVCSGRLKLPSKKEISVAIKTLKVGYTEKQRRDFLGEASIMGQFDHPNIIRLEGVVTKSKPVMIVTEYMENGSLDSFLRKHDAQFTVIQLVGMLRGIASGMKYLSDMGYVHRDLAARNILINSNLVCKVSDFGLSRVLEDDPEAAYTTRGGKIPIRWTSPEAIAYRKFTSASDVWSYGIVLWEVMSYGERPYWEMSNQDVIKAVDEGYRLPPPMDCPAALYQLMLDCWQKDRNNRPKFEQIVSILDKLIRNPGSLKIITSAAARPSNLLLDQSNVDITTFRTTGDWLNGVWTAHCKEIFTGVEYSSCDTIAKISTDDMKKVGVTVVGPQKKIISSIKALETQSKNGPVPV
Conditions: at 10 µM; call rule not given here.

Assay [2] has as its target Ephrin type-A receptor 4 (Homo sapiens) (UniProt P54764). The following applies: at 1 µM.
Assay [3] shares this target. Conditions: at 10 µM.
Assay [4] has as its target Ephrin type-A receptor 5 (Homo sapiens) (UniProt P54756). The following applies: at 1 µM.
Assay [5] has the same target. Conditions: at 10 µM.
Assay [6] deals with Ephrin type-A receptor 7 (Homo sapiens) (UniProt Q15375). Conditions: at 1 µM.
Ephrin type-A receptor 7 (Homo sapiens), sequence (Q15375 28-998 limits assumed): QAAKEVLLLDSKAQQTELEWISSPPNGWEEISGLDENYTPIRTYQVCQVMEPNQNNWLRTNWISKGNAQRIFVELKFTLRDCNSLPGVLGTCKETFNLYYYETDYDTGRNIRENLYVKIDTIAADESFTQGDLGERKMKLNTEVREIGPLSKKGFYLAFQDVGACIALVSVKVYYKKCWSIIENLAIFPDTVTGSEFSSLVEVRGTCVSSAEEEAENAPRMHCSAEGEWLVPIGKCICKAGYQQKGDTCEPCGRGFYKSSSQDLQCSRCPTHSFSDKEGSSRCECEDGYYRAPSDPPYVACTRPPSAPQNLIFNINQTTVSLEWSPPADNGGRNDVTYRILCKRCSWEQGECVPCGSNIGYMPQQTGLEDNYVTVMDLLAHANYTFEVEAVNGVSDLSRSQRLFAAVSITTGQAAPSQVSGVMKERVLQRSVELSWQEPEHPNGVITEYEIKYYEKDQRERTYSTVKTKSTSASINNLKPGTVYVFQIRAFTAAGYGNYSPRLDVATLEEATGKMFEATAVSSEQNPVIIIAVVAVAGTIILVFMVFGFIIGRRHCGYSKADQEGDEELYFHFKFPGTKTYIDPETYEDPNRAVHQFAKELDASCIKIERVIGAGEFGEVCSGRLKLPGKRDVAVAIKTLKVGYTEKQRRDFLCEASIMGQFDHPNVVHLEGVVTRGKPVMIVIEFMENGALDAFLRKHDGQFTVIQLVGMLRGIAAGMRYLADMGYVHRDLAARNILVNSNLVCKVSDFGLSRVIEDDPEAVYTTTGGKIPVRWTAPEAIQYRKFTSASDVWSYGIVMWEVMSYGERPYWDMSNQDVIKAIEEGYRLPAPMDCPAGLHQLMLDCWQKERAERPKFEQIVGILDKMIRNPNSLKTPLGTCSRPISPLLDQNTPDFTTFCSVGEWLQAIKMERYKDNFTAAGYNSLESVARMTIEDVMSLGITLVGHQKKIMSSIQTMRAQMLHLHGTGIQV
The target is the same in assay [7]. The following applies: at 10 µM.
Assay [8] addresses T2, Ephrin type-A receptor 8 (Homo sapiens) (UniProt P29322).
T2 sequence (whole entry): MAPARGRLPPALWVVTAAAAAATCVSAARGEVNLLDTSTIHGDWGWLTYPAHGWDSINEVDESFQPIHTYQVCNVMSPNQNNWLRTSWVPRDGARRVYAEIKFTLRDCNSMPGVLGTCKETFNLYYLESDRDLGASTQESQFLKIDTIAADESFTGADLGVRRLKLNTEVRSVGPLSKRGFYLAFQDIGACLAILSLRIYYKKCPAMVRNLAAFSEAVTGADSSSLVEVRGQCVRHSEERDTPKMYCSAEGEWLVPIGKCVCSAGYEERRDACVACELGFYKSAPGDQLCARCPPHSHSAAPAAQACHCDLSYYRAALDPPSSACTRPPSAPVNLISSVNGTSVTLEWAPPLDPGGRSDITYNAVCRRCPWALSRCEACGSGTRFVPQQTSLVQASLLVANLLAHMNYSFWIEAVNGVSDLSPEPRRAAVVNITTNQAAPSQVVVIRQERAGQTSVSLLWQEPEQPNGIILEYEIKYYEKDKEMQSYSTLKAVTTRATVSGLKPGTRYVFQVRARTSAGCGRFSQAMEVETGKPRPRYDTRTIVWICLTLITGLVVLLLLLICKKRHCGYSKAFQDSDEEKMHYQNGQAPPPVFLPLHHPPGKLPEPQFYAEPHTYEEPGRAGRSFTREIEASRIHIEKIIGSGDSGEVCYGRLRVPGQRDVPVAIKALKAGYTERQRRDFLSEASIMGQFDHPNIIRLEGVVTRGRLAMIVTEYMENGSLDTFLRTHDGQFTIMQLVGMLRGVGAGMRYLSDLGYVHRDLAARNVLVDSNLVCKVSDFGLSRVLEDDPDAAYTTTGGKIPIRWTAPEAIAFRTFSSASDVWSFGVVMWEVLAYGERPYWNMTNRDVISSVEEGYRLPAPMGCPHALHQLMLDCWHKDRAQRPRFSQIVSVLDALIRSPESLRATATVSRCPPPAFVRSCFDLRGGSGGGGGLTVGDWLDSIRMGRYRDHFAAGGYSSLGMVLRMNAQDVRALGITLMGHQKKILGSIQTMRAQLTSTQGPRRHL
Conditions: at 1 µM.

The target of assay [9] is T2, Ephrin type-A receptor 8 (Homo sapiens). Conditions: at 10 µM.
For assay [10], the target named is T3, Ephrin type-B receptor 1 (Homo sapiens) (UniProt P54762).
T3 sequence (whole entry): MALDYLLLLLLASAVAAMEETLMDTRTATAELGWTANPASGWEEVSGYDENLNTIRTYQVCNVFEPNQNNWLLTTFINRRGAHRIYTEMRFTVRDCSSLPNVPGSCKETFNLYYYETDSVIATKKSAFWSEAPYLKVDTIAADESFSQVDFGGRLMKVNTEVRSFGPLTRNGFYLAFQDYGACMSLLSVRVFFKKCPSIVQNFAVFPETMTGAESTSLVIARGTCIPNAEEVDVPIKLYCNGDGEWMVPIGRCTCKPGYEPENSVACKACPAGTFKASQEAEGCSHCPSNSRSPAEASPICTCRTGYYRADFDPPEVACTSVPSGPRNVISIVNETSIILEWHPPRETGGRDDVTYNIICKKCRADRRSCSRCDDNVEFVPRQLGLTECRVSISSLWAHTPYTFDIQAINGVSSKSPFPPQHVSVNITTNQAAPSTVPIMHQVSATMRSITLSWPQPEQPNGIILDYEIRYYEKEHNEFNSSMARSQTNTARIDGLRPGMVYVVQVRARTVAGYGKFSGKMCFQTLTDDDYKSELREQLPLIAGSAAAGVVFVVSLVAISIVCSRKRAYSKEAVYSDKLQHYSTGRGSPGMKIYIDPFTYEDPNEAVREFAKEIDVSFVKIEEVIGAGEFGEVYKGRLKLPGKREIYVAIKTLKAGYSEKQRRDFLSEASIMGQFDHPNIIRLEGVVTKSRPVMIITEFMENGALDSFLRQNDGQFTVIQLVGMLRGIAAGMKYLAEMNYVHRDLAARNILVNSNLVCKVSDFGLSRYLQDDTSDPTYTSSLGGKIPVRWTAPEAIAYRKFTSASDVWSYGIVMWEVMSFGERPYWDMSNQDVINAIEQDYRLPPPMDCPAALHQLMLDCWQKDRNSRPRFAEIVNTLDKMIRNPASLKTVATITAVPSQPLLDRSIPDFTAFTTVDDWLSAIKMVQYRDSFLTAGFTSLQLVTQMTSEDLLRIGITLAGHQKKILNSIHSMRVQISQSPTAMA
The following applies: at 1 µM.

For assay [11], the target named is T3, Ephrin type-B receptor 1 (Homo sapiens). Conditions: at 10 µM.
Assay [12] has as its target T4, Ephrin type-B receptor 2 (Homo sapiens) (UniProt P29323).
T4 sequence (whole entry): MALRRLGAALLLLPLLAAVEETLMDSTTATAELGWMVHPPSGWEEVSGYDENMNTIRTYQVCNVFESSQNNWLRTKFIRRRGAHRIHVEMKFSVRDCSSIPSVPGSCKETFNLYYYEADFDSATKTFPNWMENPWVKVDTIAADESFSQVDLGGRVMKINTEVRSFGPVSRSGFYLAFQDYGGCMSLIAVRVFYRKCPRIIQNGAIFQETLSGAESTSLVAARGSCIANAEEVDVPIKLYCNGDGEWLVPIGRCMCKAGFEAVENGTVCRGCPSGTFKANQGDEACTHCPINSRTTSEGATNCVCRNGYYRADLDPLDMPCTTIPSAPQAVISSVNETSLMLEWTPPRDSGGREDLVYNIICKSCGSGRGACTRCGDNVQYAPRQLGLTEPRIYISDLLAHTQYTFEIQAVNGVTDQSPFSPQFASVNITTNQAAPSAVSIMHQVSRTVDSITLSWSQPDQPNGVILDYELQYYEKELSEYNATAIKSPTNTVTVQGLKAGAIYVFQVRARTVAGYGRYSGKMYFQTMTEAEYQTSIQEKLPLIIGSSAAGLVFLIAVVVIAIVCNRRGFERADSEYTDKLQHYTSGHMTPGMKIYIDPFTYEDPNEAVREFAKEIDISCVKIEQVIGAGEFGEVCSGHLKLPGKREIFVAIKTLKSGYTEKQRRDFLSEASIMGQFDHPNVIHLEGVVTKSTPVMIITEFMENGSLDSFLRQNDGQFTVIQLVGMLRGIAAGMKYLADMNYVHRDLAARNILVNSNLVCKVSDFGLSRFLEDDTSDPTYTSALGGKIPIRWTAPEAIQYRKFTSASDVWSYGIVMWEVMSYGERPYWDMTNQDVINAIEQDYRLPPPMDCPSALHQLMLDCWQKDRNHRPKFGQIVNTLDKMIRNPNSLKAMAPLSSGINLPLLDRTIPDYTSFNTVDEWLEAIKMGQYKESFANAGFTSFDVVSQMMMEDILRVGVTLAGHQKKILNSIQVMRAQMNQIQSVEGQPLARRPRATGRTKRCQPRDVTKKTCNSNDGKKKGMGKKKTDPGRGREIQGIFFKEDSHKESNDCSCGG
Conditions: at 1 µM.

The target of assay [13] is T4, Ephrin type-B receptor 2 (Homo sapiens). The following applies: at 10 µM.
The target of assay [14] is T5, Ephrin type-B receptor 3 (Homo sapiens) (UniProt P54753).
T5 sequence (whole entry): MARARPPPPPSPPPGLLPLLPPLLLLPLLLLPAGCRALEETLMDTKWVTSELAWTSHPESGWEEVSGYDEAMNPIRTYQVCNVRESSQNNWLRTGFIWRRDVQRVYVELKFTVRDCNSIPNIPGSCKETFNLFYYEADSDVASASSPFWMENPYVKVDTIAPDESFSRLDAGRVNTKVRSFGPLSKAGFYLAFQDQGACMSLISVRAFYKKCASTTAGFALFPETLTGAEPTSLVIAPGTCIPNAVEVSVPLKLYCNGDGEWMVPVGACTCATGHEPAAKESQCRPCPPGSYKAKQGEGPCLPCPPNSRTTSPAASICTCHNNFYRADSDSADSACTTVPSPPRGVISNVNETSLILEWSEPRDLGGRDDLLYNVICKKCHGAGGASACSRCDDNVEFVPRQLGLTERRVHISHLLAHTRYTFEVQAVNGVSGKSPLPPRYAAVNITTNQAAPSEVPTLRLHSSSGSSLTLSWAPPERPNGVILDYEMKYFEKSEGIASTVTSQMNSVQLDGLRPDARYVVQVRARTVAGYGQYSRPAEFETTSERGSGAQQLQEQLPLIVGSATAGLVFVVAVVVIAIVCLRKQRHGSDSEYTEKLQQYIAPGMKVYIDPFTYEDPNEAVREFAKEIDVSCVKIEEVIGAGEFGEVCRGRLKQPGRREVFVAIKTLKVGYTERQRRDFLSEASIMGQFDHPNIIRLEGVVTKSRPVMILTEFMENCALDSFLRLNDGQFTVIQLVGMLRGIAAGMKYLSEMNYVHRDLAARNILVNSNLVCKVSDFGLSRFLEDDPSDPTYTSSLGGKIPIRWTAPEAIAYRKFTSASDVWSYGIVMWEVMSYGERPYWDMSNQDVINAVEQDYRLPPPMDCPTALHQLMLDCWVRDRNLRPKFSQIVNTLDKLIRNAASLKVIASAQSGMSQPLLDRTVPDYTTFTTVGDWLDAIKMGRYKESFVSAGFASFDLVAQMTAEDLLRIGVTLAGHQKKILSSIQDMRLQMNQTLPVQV
The following applies: at 1 µM.

For assay [15], the target named is T6, Ephrin type-B receptor 4 (Homo sapiens) (UniProt P54760).
T6 sequence (whole entry): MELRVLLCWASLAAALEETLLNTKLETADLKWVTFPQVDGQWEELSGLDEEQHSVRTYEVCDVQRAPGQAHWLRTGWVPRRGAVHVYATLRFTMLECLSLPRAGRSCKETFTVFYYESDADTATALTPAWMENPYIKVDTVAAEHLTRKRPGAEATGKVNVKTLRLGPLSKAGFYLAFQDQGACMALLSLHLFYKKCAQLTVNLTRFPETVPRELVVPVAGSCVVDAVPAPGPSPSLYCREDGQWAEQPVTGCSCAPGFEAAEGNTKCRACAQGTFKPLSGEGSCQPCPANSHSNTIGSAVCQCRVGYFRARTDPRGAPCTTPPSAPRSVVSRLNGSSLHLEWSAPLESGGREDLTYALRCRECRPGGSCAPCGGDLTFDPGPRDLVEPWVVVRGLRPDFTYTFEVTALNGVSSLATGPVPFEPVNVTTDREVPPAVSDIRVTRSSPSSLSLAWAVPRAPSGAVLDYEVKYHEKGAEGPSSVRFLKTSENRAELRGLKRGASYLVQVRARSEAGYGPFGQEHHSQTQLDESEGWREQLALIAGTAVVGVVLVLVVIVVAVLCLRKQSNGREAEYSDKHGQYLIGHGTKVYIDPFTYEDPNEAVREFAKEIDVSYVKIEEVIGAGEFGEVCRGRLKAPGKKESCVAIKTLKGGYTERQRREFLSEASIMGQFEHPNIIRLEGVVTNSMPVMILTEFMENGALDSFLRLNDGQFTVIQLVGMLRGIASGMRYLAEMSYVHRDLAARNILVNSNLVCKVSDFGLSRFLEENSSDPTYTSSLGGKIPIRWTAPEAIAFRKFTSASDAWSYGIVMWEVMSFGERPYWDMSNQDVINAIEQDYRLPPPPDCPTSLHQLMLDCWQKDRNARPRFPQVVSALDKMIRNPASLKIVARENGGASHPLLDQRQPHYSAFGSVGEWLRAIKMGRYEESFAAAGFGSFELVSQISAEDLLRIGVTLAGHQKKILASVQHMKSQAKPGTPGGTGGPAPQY
Conditions: at 1 µM.

In assay [16] the target is T6, Ephrin type-B receptor 4 (Homo sapiens). The following applies: at 10 µM.
Assay [17] addresses Receptor tyrosine-protein kinase erbB-4 (Homo sapiens) (UniProt Q15303). Conditions: at 1 µM.
Assay [18] has the same target. Conditions: at 10 µM.

Ephrin type-A receptor 4 (Homo sapiens), sequence (P54764 whole entry): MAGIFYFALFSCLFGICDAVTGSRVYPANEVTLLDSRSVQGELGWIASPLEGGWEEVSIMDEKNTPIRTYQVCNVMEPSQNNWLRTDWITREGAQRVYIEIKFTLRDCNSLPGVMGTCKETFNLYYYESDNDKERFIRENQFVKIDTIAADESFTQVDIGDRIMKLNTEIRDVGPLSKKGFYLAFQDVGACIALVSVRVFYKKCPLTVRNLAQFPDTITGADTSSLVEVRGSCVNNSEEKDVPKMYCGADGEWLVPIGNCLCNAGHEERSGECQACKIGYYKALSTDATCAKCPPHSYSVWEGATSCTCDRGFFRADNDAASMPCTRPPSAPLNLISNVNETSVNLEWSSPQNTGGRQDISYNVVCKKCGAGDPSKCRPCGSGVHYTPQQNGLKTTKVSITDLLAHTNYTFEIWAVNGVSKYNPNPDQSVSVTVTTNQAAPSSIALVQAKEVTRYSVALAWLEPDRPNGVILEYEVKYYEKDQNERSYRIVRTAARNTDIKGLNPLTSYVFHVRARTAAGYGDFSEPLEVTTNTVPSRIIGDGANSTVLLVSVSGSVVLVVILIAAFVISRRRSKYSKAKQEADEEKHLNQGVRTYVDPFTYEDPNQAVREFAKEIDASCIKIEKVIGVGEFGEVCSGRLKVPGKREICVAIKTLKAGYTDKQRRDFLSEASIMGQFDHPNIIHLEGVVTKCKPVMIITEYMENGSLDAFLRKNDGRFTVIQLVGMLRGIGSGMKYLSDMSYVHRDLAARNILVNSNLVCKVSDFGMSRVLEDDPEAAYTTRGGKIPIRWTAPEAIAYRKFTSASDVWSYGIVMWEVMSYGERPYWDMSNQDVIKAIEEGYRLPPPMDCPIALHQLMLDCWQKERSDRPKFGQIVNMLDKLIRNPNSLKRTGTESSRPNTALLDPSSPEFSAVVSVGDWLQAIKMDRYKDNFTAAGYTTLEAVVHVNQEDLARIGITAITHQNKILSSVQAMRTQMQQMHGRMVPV
Receptor tyrosine-protein kinase erbB-4 (Homo sapiens), sequence (Q15303 whole entry): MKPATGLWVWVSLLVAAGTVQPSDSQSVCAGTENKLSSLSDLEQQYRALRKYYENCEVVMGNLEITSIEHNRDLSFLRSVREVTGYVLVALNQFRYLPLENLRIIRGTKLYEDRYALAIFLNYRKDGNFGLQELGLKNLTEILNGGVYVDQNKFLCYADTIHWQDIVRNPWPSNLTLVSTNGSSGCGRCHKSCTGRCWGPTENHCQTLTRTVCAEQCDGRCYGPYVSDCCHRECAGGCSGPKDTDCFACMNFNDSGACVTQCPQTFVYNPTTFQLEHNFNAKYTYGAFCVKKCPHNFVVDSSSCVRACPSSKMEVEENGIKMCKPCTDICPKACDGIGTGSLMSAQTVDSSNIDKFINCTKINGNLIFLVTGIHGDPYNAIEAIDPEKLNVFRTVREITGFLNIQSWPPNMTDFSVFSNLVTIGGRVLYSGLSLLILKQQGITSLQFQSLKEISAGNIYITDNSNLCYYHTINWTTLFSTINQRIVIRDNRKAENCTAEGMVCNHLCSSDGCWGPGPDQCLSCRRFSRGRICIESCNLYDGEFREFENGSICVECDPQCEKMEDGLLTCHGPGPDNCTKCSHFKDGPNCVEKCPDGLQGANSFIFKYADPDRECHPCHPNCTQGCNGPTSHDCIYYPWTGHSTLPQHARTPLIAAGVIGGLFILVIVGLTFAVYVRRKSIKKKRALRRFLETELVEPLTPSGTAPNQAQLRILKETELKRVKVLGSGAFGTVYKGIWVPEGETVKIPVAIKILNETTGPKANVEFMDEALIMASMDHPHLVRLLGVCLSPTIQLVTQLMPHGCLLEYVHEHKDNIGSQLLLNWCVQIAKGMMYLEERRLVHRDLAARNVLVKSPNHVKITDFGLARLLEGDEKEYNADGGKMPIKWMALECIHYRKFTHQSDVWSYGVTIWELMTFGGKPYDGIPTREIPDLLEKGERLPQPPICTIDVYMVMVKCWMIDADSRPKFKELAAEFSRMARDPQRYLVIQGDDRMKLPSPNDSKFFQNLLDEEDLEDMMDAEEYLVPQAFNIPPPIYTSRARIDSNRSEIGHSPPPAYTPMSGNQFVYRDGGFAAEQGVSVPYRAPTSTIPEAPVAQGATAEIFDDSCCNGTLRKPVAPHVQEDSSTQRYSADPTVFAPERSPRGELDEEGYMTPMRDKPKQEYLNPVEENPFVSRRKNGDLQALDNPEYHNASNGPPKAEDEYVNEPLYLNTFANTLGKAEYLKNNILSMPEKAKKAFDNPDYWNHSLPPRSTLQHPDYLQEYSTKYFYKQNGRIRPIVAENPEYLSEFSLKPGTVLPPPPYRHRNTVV
Ephrin type-A receptor 5 (Homo sapiens), sequence (P54756 whole entry): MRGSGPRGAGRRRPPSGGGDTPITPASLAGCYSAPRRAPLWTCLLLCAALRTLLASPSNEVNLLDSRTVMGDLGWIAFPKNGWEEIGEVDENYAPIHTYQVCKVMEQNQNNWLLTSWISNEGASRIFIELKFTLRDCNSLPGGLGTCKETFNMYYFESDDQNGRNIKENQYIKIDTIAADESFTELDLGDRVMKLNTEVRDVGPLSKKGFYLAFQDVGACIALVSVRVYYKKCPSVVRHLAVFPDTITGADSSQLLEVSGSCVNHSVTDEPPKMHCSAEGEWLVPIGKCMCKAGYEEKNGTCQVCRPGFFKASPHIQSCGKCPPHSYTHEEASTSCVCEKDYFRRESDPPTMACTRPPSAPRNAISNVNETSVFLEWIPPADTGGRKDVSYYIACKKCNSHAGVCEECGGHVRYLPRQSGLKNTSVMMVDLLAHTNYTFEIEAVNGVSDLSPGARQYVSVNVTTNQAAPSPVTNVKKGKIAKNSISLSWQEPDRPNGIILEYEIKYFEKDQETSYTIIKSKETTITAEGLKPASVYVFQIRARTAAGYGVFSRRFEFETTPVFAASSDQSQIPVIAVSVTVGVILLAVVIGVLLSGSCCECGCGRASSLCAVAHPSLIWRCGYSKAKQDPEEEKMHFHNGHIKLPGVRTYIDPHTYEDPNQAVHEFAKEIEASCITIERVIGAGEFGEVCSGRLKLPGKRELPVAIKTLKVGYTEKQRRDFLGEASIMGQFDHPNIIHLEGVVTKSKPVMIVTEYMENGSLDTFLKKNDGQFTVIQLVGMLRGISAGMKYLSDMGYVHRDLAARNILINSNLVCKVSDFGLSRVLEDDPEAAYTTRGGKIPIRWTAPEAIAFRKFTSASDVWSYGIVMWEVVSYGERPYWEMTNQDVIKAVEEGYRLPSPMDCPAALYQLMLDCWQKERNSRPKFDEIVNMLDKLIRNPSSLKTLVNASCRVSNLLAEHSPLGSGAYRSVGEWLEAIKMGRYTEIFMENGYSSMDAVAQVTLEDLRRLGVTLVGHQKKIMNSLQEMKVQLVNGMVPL

On to `CCCC(=O)Oc1ccc2[nH]c(C(=O)c3cc4ccccc4[nH]3)cc2c1`, for which the residual activity came out at 105% in [1]; 105% in assay [2]; 91% in [3]; 107% in assay [4]; 99% in assay [5]; 96% in assay [6]. In addition, the residual activity came out at 86% in assay [7]; 92% in assay [8]; 98% in assay [9]; 82% in assay [10]; 108% in assay [11]; 120% in assay [12]. For the same molecule, the residual activity in [13] was 131%; in assay [14], 102% (inactive); in assay [15], 92%; in assay [16], 101%; in assay [17], 81%; in assay [18] it was 95%.
